Test results published in PubChem BioAssay AID1347416 (National Center for Advancing Translational Sciences (NCATS), 2020).
Hit rate of the full screen: of about 4,100 compounds, about 1,600 (39%) were called active. Inconclusive results (about 25%) are left out. Calls come from the whole dose curve; as a rule, active = well fitted inhibition curve with a large enough effect; inconclusive = small, poorly fitted or top-dose-only effect; inactive = no such curve, though single readings can be large or run the other way. This is one part of the list.

Assay: qHTS Validation assay for Inhibitors of Plasmodium falciparum Dd2 growth in vitro; note: nearly all actives have a fitted effect of over 70% in size
Conditions: P. falciparum Dd2 in RBCs, SYBR Green growth, 72 h; series mostly up to 28.7 µM; activity change, negative = inhibition: at the top concentration
Description: Malaria, a parasitic disease spread to humans through the bite of a Plasmodium infected Anopheles mosquito, continues to be a global health burden affecting millions of people, with an estimated 228 million cases and 405,000 deaths in 2018. Concerns about safety and limitations of current antimalarial treatments strongly emphasize the need to develop new therapeutic options. The scarce number of chemotypes and validated drug targets with efficacy against the liver stage, have hindered development of new antimalarials. To address this, a chemoprophylactic drug discovery effort was conducted through a combined phenotypic high-throughput asexual blood stage and liver stage screen, providing a robust foundation to identify liver-stage active lead chemotypes. Compounds were initially screened against Plasmodium falciparum Dd2 strain parasites using a in vitro SYBRGreen-1 based 72 hr proliferation assay to identify novel chemotypes to advance to liver stage assays. NIH/NCATS Early Translation Branch Assay Submitter (PI): Anton Simeonov Ph.D.
[…] Assay Protocol: PROTOCOL TABLE (as described by Inglese et al., 2007) SEQUENCE No. (e.g., 1, 2, 3, etc.); PARAMETER (e.g., Cells, Incubation, Reagent, etc.); VALUE; DESCRIPTION SEQUENCE, Parameter, Description 1; Reagent; 3 uL complete malaria growth medium, 1536 TC treated Black clear bottom plate 2; Controls; 23 nL positive control artesunate (300 nM final) to column 1; Neutral control DMSO to columns 2-4 3; Compound; 23 nL of compounds in dose response concentration (29 uM to 0.5 nM final) 4; Reagent; 5 uL malaria infected red blood cells (2.5% hematocrit final, 0.3% parasitemia 5; Time; 72 hours at 37C (5% O2, 5% CO2, 90% N2; 95% Rh) 6; Reagent; 2 uL lysis buffer/SYBRGreen-1, 25 sec shake immediately following dispense 7; Time; ~16 hours at 37C (5% O2, 5% CO2, 90% N2; 95% Rh) 8; Detector; EnVision (PerkinElmer) bottom read at 485/14nm excitation and 535/25 nm emission NOTES (numbers refer to sequence above): 1; Complete Malaria Growth Media: 1X RPMI-1640 w/L-glutamine, 5.5g/L Albumax II, 367 uM Hypoxanthine, 25 mM HEPES, 0.25% Sodium Bicarbonate, 35 uM Gentamicin sulfate 2; Controls were added using the Kalypsis Pintool (Wako USA) equipped with 1536 pinhead 3; Compounds were added in a 7-point, titration with a high final concentration of 29 uM by Pintool from seven inter-plate titrations of library plates and two DMSO control plates at the beginning and end (see Yasgar et al., 2008). 4; Red blood cells infected with Plasmodium falciparum Dd2 parasites were used. 6; Lysis buffer: 20 mM Tris-HCl, 10 mM EDTA, 0.16% Saponin, 1.6% Triton-X, 10X SYBR Green. REFERENCE: Inglese J, Shamu CE, Guy RK. 2007. Reporting data from high-throughput screening of small-molecule libraries. Nat Chem Biol. doi:10.1038/nchembio0807-438 Yasgar A, Shinn P, Jadhav A, Auld D, Michael S, Zheng W, Austin CP, Inglese J, Simeonov A. 2008. Compound Management for Quantitative High-Throughput Screening. J Lab Autom 13:79-89. doi:10.1016/j.jala.2007.12.004
% is set by controls: 0 for no effect and ±100 for the full control effect; potency is the fitted concentration of half-maximal effect.

Question: With O=C(c1ccc2nc[nH]c2c1)N1CCCN(c2cc(-c3ccc(Cl)cc3)[nH]n2)CC1 as the compound, how does the “activity change, negative = inhibition” value read?
Answer: 25.3% (inactive)

Question: With CC(=O)c1c(C)nc(C)nc1NC(=O)C(C)C as the compound, how does the “activity change, negative = inhibition” value read?
Answer: 16.1% (inactive)

Question: For Oc1ccc(CNc2ccc(C(F)(F)F)cc2Cl)c2cccnc12, which Potency is on record?
Answer: 10.6 µM (active)

Question: For O=C(O)Cn1c(-c2ccccn2)nc2ccccc21, which “activity change, negative = inhibition” value is on record?
Answer: 41% (inactive)

Question: For CN(C(=O)CSc1nc2ccc(NC(=O)CCc3ccccc3)cc2s1)c1ccccc1, which Potency is on record?
Answer: 13.3 µM (active)

Question: With CC(=O)C1=C(c2ccc(Cl)cc2)N(C(C)=O)n2c(nnc2C2CCCCC2)S1 as the compound, how does the Potency read?
Answer: 4.73 µM (active)

Question: For COc1ccc(S(=O)(=O)N2CCc3cc(OC)c(OC)cc3C2)cc1, which “activity change, negative = inhibition” value is on record?
Answer: 22.2% (inactive)

Question: With CCOC(=O)c1ccccc1NC1c2ccccc2C(=O)N1C1CCN(C(=O)OCC)CC1 (configuration not stated) as the compound, how does the Potency read?
Answer: 13.3 µM (active)

Question: For O=C(c1ccc2[nH]ncc2c1)N1CCOCC12CCN(CCCc1ccccc1)CC2, which “activity change, negative = inhibition” value is on record?
Answer: -9.68% [at 43.1 µM] (inactive)

Question: For N=c1n(N)c2ccccc2n1CC(=O)c1ccc(Br)cc1, which “activity change, negative = inhibition” value is on record?
Answer: -21.2% (inactive)

Question: With Oc1ccccc1-c1cc(C2=CCOCC2)c2cncn2c1 as the compound, how does the Potency read?
Answer: 9.68 µM (active)

Question: With CCCCSc1nnc2c(n1)OC(C)N(C(C)=O)c1ccccc1-2 (configuration not stated) as the compound, how does the “activity change, negative = inhibition” value read?
Answer: 9.17% (inactive)

Question: For CC(OC(=O)CCc1cc(C(C)(C)C)c(O)c(C(C)(C)C)c1)C(=O)NC1CC1 (configuration not stated), which Potency is on record?
Answer: 4.73 µM (active)

Question: Which Potency does the source give for Oc1ccc(CN2CCCCC2)nc1-c1ccccc1 here?
Answer: 0.531 µM (active)

Question: For COc1ccccc1N1CCN(C(=O)CSc2nc(-c3ccc(C(C)C)cc3)no2)CC1, which Potency is on record?
Answer: 0.376 µM (active)

Question: Which “activity change, negative = inhibition” value does the source give for O=C(NCc1nnc2ccc(-c3ccccc3)nn12)c1cc(Cl)ccc1F here?
Answer: -3.02% (inactive)

Question: With Cc1ccc(N(Cc2cccs2)C(=O)C(C)Oc2ccc(Cl)c(C)c2)cc1 (configuration not stated) as the compound, how does the Potency read?
Answer: 7.5 µM (active)

Question: With COc1cncc(Nc2ncc(-c3c(C)noc3C)c3c2OCC3)c1 as the compound, how does the “activity change, negative = inhibition” value read?
Answer: -18.9% [at 43.1 µM] (inactive)

Question: With O=C(CCCc1ccccc1)N1CCC[C@H]1c1nc(-c2ccccc2)no1 as the compound, how does the “activity change, negative = inhibition” value read?
Answer: -16.8% (inactive)

Question: Which Potency does the source give for CC1Cc2nc(SCC(=O)Nc3ccc4c(c3)OCO4)n(-c3ccc(F)cc3)c(=O)c2S1 (configuration not stated) here?
Answer: 2.99 µM (active)

Question: For CC1CN(C(=O)Nc2ccc(C(=O)NCCc3ccccc3)cc2)c2ccccc2S1 (configuration not stated), which “activity change, negative = inhibition” value is on record?
Answer: -0.366% (inactive)

Question: With CC1=C[C@@H](CN2CCOCC2)[C@H](C(C)C)C[C@H]1Cc1nnc(-c2ccc([N+](=O)[O-])cc2)o1 as the compound, how does the Potency read?
Answer: 9.44 µM (active)

Question: Which “activity change, negative = inhibition” value does the source give for COc1ccc(C(=O)NC2(C(F)(F)F)C(=O)NC(C)=C2C#N)cc1 (configuration not stated) here?
Answer: 25% (inactive)

Question: Which Potency does the source give for COc1ccccc1NS(=O)(=O)c1cc(NC(=O)c2cccc(S(=O)(=O)N(C)C)c2)ccc1N1CCOCC1 here?
Answer: 7.5 µM (active)

Question: For COc1ccc(N2C(N)=NC(N)=NC23CCCC3)cc1, which “activity change, negative = inhibition” value is on record?
Answer: -11.4% (inactive)

Question: For CCOc1ccc(NC(=O)c2cnn3c2NC(c2cccc(OC)c2)=CC3c2ccccc2)cc1 (configuration not stated), which Potency is on record?
Answer: 4.73 µM (active)

Question: Which Potency does the source give for CCN1C(=O)C2(CCN(S(=O)(=O)c3ccc(Cl)cc3C)CC2)c2ccccc21 here?
Answer: 5.31 µM (active)
